The values that follow come from PubChem BioAssay.

Active and inactive are the calls of the source.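 How the source made its calls: active means visual image review flags a hit and inhibition of aggregation exceeds 20%; inconclusive means visual hit but inhibition at or below 20%; inactive means no hit on visual image review.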

A short description of the test: inhibitors of mutant huntingtin aggregation, primary screen, imaging, exon1htt(103Q)mCFP cells, high-content imaging (AID 483).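 Further: compound exposure lasted 3 days before fixation.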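 On nuclei count: percent of the per-plate median nuclei count of sample wells.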 Particulars: exon1htt(103Q)mCFP cell line, aggregate imaging, at 2 µM; inhibition of aggregation: stronger effect = higher value; nuclei count: measured here: cell count, toxicity.
With `CCOC(=O)Cn1ncc(-c2ccccc2)c1N`, the nuclei count stood at 67.2% and the inhibition of aggregation is -6.8% (inactive).
Consider `O=C(NCC(c1cccnc1)N1CCN(c2ccc(F)cc2)CC1)OCc1ccccc1` (stereo not given), for which the inhibition of aggregation is -3.7% (inactive) and the nuclei count was determined as 128%.
On to `O=C(c1ccc(Cl)cc1)N1CCCOC1`, for which the nuclei count worked out at 99.2% and the inhibition of aggregation is -49% (inactive).
In the same order, the values of `Cc1ccc(S(=O)(=O)C2(C(=O)Nc3cccnc3)CC2)cc1` are 93.3% and 14.7% (inactive).
Turning to `Cc1[nH]nc(N=CC2=C(O)CC(C)(C)CC2=O)c1-c1ccc(Cl)cc1`, the nuclei count was 102% and the inhibition of aggregation is -7.7% (inactive).
For the compound `CC(C)(C)c1ccc2c(c1)OCC(C(=O)O)O2` (stereo not given), the inhibition of aggregation is -7.2% (inactive) and the nuclei count is 110%.
In the case of `Cn1c(=O)[nH]c(=O)c2c1nc(NCCCn1ccnc1)n2Cc1ccccc1`, the inhibition of aggregation is -7.8% (inactive) and the nuclei count amounted to 130%.
In the case of `CCOC(=O)C(NC(=O)CC)(Nc1ccc(S(=O)(=O)Nc2onc(C)c2C)cc1)C(F)(F)F` (stereo not given), the inhibition of aggregation was 0.6% (inactive) and the nuclei count is 95%.
In the case of `CCOc1ccc(S(=O)(=O)Nc2ccc(Cl)cn2)c(C)c1C`, the nuclei count was 87.4% and the inhibition of aggregation is 20.2% (inactive).
With `O=C(OCC#CCSc1nnc(-c2ccncc2)o1)c1cccs1`, the inhibition of aggregation was -4.1% (inactive) and the nuclei count amounted to 104%.
In the same order, the values of `O=P(O)(O)C(O)C(F)(F)C(F)(F)C(F)(F)C(F)F` (stereo not given) are -7% (inactive) and 108%.
The corresponding values for `COc1ccc(-c2nnc(SCC(=O)Nc3cc(C)on3)n2C)cc1OC` are -9.8% (inactive) and 87.3%.
Take `Cc1c(C#N)c(N)c(C(=O)c2ccccc2)n1Cc1ccccc1`: the nuclei count was 100% and the inhibition of aggregation is 15.4% (inactive).
For `CCC(C)NCC(O)COCc1ccc(Cl)cc1` (stereo not given), the inhibition of aggregation is -4% (inactive) and the nuclei count is 98.9%.
As to `CC(=O)N1CCc2cc(S(=O)(=O)CCC(=O)Nc3cccc(F)c3)ccc21`, the inhibition of aggregation is 0.3% (inactive) and the nuclei count came to 126%.
As to `O=c1c2[nH]c3cccc(Cl)c3c2ncn1CCN1CCCCC1`, the inhibition of aggregation is -4.9% (inactive) and the nuclei count is 89%.
As for `O=C(Nc1cccc2ccccc12)c1ccc(Br)o1`, the inhibition of aggregation is 7.9% (inactive) and the nuclei count was 104%.
In the same order, the values of `CN(C)S(=O)(=O)c1ccc(C(=O)N2CCCC2c2nc3ccccc3s2)cc1` (stereo not given) are 4% (inactive) and 97.5%.
As for `CSc1ccccc1NC(=O)C1CCCO1` (stereo not given), the nuclei count worked out at 105% and the inhibition of aggregation was 10.2% (inactive).
In the same order, the values of `C=CCn1c(=O)c2ccccc2n2c(SC(C)C(=O)Nc3nc(-c4ccccc4)cs3)nnc12` (stereo not given) are 90.4% and 21.8% (inactive).
Consider `CC1Cc2ccccc2N1C(=O)CSc1nc2ccccc2n1CC(=O)N1CCOCC1` (stereo not given), for which the nuclei count is 111% and the inhibition of aggregation is 6.9% (inactive).
For `COc1ccccc1C(=O)NC(C)C(c1cccs1)N1CCN(C)CC1` (stereo not given), the inhibition of aggregation is 0.7% (inactive) and the nuclei count was found to be 106%.
Take `CCn1cc(C(=O)NCCCOC)c(=O)c2cc(S(=O)(=O)N(C)C)ccc21`: the nuclei count came out at 82.6% and the inhibition of aggregation was 6% (inactive).
`Cc1cc(N2C(=O)C(O)=C(C(=O)c3ccc(C)o3)C2c2cccs2)no1` (stereo not given): the inhibition of aggregation was 13.3% (inactive) and the nuclei count was 75.8%.
Take `Cc1ccc(CNC(=O)C2CC(=O)OC23CCCC3)c(C)c1` (stereo not given): the nuclei count came to 104% and the inhibition of aggregation was -25.4% (inactive).
`CCSc1nc2ccccc2n1CCC(=O)O`: the nuclei count came to 85.7% and the inhibition of aggregation was 1.9% (inactive).
On to `COc1ccc(-c2nc(CS(=O)CC(=O)N3CCCC3)c(C)o2)cc1` (stereo not given), for which the nuclei count came out at 100% and the inhibition of aggregation is 6.1% (inactive).
The corresponding values for `COc1ccc2c(c1)CCc1cc(C(=O)N3CCN(c4ccc(N5CCOCC5)nn4)CC3)sc1-2` are 127% and -28.1% (inactive).
In the same order, the values of `COC(=O)c1ccc(Oc2nc(NC(C)C)nc(N(C)C)n2)cc1` are 94.4% and -21.7% (inactive).
With `COc1ccc(N(CC(=O)N2CCCCC2)S(=O)(=O)c2ccccc2)c(OC)c1`, the inhibition of aggregation is -4.8% (inactive) and the nuclei count was determined as 104%.
Consider `O=c1cc(CSc2nnnn2-c2ccccc2)nc2scc(-c3ccccc3)n12`, for which the inhibition of aggregation is -10.9% (inactive) and the nuclei count worked out at 114%.
For the compound `O=C1CCCc2c1nn(-c1ccccc1)[n+]2[O-]`, the inhibition of aggregation is -12.3% (inactive) and the nuclei count came to 107%.
For `Nc1nc(Nc2ccc(Cl)cc2Cl)nc(C(F)(F)F)n1`, the inhibition of aggregation was -0.7% (inactive) and the nuclei count was 96.9%.
For the compound `Cn1c(=O)c2c(nc(NCc3ccco3)n2C/C=C/c2ccccc2)n(C)c1=O`, the nuclei count worked out at 99.5% and the inhibition of aggregation is 6.1% (inactive).
The corresponding values for `Cn1c(=O)[nH]c(=O)c2c1nc(N1CCc3ccccc3C1)n2CCSc1nc2ccccc2s1` are 105% and 4.4% (inactive).
For the compound `COC(=O)c1oc2ccc(Br)cc2c1NC(C)=O`, the inhibition of aggregation was 35.6% (active) and the nuclei count was 90.2%.
For `COc1cc(NC(=O)CC(C)C)ccc1NC(=O)c1ccco1`, the nuclei count amounted to 93.3% and the inhibition of aggregation is 10.4% (inactive).
As to `CCOC(=O)N1CCC(NC(=O)C2CCC(Cn3c(=O)[nH]c4ccccc4c3=O)CC2)CC1` (stereo not given), the inhibition of aggregation is -10.3% (inactive) and the nuclei count was determined as 105%.
For `Cc1cc(C(F)F)n2nc(C(=O)Nc3ccc(S(=O)(=O)N4CCCCCC4)cc3)nc2n1`, the inhibition of aggregation is 9.9% (inactive) and the nuclei count was 85.5%.
In the case of `O=C(NCCN1CCOCC1)C1CCC(=O)N1Cc1ccccc1Cl` (stereo not given), the nuclei count was determined as 92.1% and the inhibition of aggregation is 7.5% (inactive).
